Data taken from article PMC4552634, “A New Set of Chemical Starting Points with Plasmodium falciparum Transmission-Blocking Potential for Antimalarial Drug Discovery” (PLoS ONE, 2015).
Screen size: about 13,000 compounds; about 3,200 (25%) showed an effect of 50% or more. The list shows a part of the results.

system: P. falciparum stage V gametocytes; set-up: BacTiter-Glo ATP luminescence viability of purified stage V gametocytes in 384-well plates, per cent inhibition versus DMSO; conditions: 48 h, 5 µM; inhibitor

| Compound | % Inhibition |
| --- | --- |
| Cc1cnc(C(=O)Nc2cccc(-c3cccc(-c4nc5c(C)cccc5[nH]4)c3)c2)cn1 [TCMDC-137030] | -21.98% |
| Cc1cc(NC(=O)CCN2CCN(c3cccc(Cl)c3Cl)CC2)ccc1N1CCN(C(C)C)CC1 [TCMDC-136695] | 39.36% |
| COc1cc2nc(N3CCC(CNC(=O)c4ccc(-c5ccccc5)cc4)CC3)nc(N)c2cc1OC [TCMDC-137787] | -6.004% |
| O=C(Nc1ccc(F)c(C(F)(F)F)c1)N[C@H]1CCN(CCCCCNC(=O)C2CC2c2ccc(Cl)c(Cl)c2)C1 (stereo partly shown) [TCMDC-136270] | 88.79% |
| CNC(=O)c1cnc(Nc2ccc(N3CCN(C)CC3)cc2)nc1Nc1ccccc1OC [TCMDC-141382] | -26.7% |
| Cc1cccc2[nH]c(-c3ccc(-c4cccc(NC(=O)Nc5cccc(C#N)c5)c4)cc3)nc12 [TCMDC-133198] | 83.69% |
| Cc1cccc2[nH]c(-c3cccc(-c4cccc(NC(=O)c5cn(C)c(=O)n5C)c4)c3)nc12 [TCMDC-137137] | -10.73% |
| O=C(Nc1cccc(C(F)(F)F)c1)Nc1nc2ccc([N+](=O)[O-])cc2s1 [TCMDC-123631] | 27.05% |
| CC(C)=CC1C(C(=O)n2c(N)nc3ccccc32)C1(C)C (stereo not shown) [TCMDC-131688] | 3.871% |
| COc1ccc(C(=O)Nc2cc(Br)c3c(c2)CNCC3)cc1C(F)(F)F [TCMDC-139728] | 19.24% |
| Cc1ccc2c(=O)cc(CCc3cccc(F)c3F)n(CC(=O)N(Cc3ccc(-c4ccc(C(F)(F)F)cc4)cc3)C3CCN(C(C)C)CC3)c2n1 [TCMDC-141318] | 122.6% |
| O=C(Nc1cccc(-c2cccc(-c3nc4ccccc4[nH]3)c2)c1)c1ccncc1 [TCMDC-136955] | 6.238% |
| CC(C)CN1C(=O)c2ccc(C(=O)Nc3nccs3)cc2C1=O [TCMDC-125773] | -2.752% |
| N#Cc1ccc(-c2ccc(C(=O)NCCCCN3CCC(c4cc(Br)c5c(c4OCC(N)=O)CCCC5)CC3)cc2)cc1 [TCMDC-135263] | -29.4% |
| CCCCCN1CCCC(CNS(=O)(=O)c2cccc(C(=O)Nc3ccc(C(F)(F)F)cc3)c2)C1 (stereo not drawn) [TCMDC-133672] | -63.4% |
| Nc1nccc2ccc(-c3cccnc3)cc12 [TCMDC-136599] | 30.25% |
| CCCN1CCN(CCNc2c3ccccc3nc3ccccc23)CC1 [TCMDC-137549] | 102.5% |
| COc1cc(Nc2nccc(N3CCC(NC(=O)c4cc5ccccc5s4)C3)n2)cc(OC)c1OC (stereo not shown) [TCMDC-133624] | 0.1379% |
| OCCN1CCN(Cc2ccc(-c3cccc(-c4nc5ccc(F)cc5[nH]4)c3)cc2)CC1 [TCMDC-133032] | -6.536% |
| CC(=O)Nc1cccc(C(=O)Nc2cccc(-c3csc(-c4nc5ccccc5[nH]4)c3)c2)c1 [TCMDC-132398] | -2.258% |
| CN1CCN(CCCN(Cc2csc(-c3ccc(CNCc4ccccc4)cc3)n2)S(=O)(=O)c2ccc(F)cc2)CC1 [TCMDC-141601] | 76.11% |
| COc1cccc(NC(=O)CSc2nc(-c3ccccc3Cl)ns2)c1 [TCMDC-123544] | 62.62% |
| c1ccc(CCNc2ccnc(Nc3ccc4cn[nH]c4c3)n2)cc1 [TCMDC-136880] | 16.88% |

| Compound | % Inhibition |
| --- | --- |
| CCCCCCCCS(=O)(=O)NCCCC1CCN(CCCCCNC(=O)C=Cc2ccc(Cl)c(Cl)c2)CC1 [TCMDC-139588] | 108.5% |
| Clc1ccc(Cn2nc(Br)nc2Br)c(Cl)c1 [TCMDC-125047] | -61.09% |
| CC(C)[C@H](NC(=O)c1ccc(O)c(-c2ccc(Cl)c(Cl)c2)c1)C(=O)NCCN1CCOCC1 [TCMDC-140850] | -3.222% |
| CCOCCCNc1sc(S(=O)(=O)c2ccccc2)nc1S(=O)(=O)c1ccc(C)cc1 [TCMDC-124750] | 20.27% |
| N#Cc1cccc(/C=C/C(=O)NC2CCC(CCN3CCc4ccc(-c5cnccn5)cc4CC3)CC2)c1 (stereo not drawn) [TCMDC-140238] | -55.93% |
| COc1ccc2nccc(NCC3(O)CCN(CC(O)c4ccc5c(c4)NC(=O)CS5)CC3)c2n1 (stereo not drawn) [TCMDC-141462] | 18.04% |
| CN1CCN(CCNc2c3ccccc3nc3c2ccc2ccccc23)CC1 [TCMDC-137723] | 92.22% |
| COc1ccc2nc(-c3cc(-c4ccc(NC(=O)CN5CCOCC5)cc4)cnc3N)[nH]c2c1 [TCMDC-135373] | 7.84% |
| O=C(CCc1c[nH]cn1)Nc1cccc(-c2ccc(-c3nc4cc(F)ccc4[nH]3)s2)c1 [TCMDC-132160] | 19.34% |
| O=C(Nc1ccc(Cl)cc1)Nc1ccc(-c2ccc(-c3nc4ccccc4[nH]3)cc2)cc1 [TCMDC-133181] | -19.19% |
| COc1cc(C)ccc1N1CCN(CCCCNC(=O)c2ccc(NC(=O)c3ccc(Cl)cc3)cc2)CC1 [TCMDC-138374] | -7.22% |
| CCc1ccc(Cc2cnc3nc(N)nc(N)c3c2C)cc1 [TCMDC-137686] | 14.74% |
| COCCOc1cc(C)c(C2CCN(CCCCNC(=O)c3ccc(NC(=O)c4ccc(Cl)cc4)cc3)CC2)cc1C [TCMDC-138344] | 7.769% |
| C[C@@H](C(=O)N1CCOCC1)N1CC[C@H](NS(=O)(=O)c2ccc3ccnc(N)c3c2)C1=O [TCMDC-136755] | 0.9724% |
| CCCCCN=C(N)N/N=C/c1c[nH]c2ccc(OC)cc12 [TCMDC-125887] | 106.4% |
| Cc1nnc2c(NC(=O)NC3CCCC3)cc3cc(-c4ccc(CN5CCCCC5)cc4)ccc3n12 [TCMDC-136711] | 3.866% |
| O=C(C=Cc1ccc(Cl)c(Cl)c1)NCCCCCN1CCC(c2[nH]nc3ccccc23)CC1 [TCMDC-139402] | -6.391% |
| Cc1ccccc1C(=O)NC(NC(=S)Nc1ccc([N+](=O)[O-])cc1)C(Cl)(Cl)Cl (stereo not drawn) [TCMDC-124151] | -7.269% |
| Cc1cc(NCCC(=O)Nc2ccccc2)nc(NCc2ccccc2C)n1 [TCMDC-134901] | 2.536% |
| CCCC1(NC[C@@H](O)[C@H](Cc2ccccc2)NC(=O)c2cc(NCC)cc(N3CCCCS3(=O)=O)c2)CC1 [TCMDC-135192] | 21.27% |
| CCCCCSc1cc(O)c(C(CNC)C(C)C)cc1OC (stereo not shown) [TCMDC-125495] | -82.86% |
| CCCCc1ccc(C(=O)NC2CCN(C[C@H](O)c3ccnc4ccc(OC)cc34)CC2)cc1 [TCMDC-141040] | -10.19% |
| CC(C)(C)c1ccc(S(=O)(=O)Nc2ccccc2N2CCOCC2)cc1 [TCMDC-124560] | 22.48% |
